Test results reported in PubChem BioAssay.

Assay: small-molecule microarray binders of probe aShh, primary screen, biochemical, biotinylated probe, 635/667 nm fluorescence (AID 1114);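 also: probe is biotin-labelled aShh protein from a stem cell growth factor screen; measures binding of labelled protein to compounds printed on the slide; score merges feature fluorescence at 667 nm with signal-to-noise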
Settings: higher = more signal

Compared with `O=C1C[C@@H](O)[C@@H](O)[C@@H]2[C@@H]3C(=O)N(c4ccc(F)cc4F)C(=O)[C@@H]3CC[C@H]12`, `CC(C)CON=C1C[C@@H](O)[C@@H](O)[C@@H]2[C@@H]3C(=O)N(c4ccc(F)cc4F)C(=O)[C@@H]3CC[C@@H]12` is lower in composite z-score: -0.18 for the first, -0.279 for the second.

Compared with `Cc1cc(C)c(-c2cc([C@H](C)ON=C[C@@H](C)[C@H](OCc3ccccc3)C(C)C)on2)c(C)c1`, `CC(CCC(=O)OC[C@H]1O[C@H](C#Cc2ccccc2)C=C[C@@H]1Oc1ccc(C)cc1)=NOC[C@@H](C)[C@H](OCc1ccccc1)C(C)C` is lower in composite z-score: 0.0815 for the first, -0.899 for the second.

Compared with `CCN1C(=O)[C@H]2[C@H]3[C@H](O)[C@H](O)CC(=NOCC=C(C)CCC=C(C)C)[C@@H]3CC[C@H]2C1=O`, `CC(C)=CCCC(C)=CCON=C1C[C@@H](O)[C@@H](O)[C@@H]2[C@@H]3C(=O)N(c4cccc(Oc5ccccc5)c4)C(=O)[C@@H]3CC[C@H]12` is higher in composite z-score: -0.282 for the first, 0.0483 for the second.

Going from `CCOC(=O)CCN1C(=O)[C@H]2[C@H]3[C@H](O)[C@H](O)CC(=NO[C@@H]4O[C@H](CO)[C@@H](O)[C@H](O)[C@H]4O)[C@H]3CC[C@H]2C1=O` to `O=C1[C@H]2[C@H]3[C@H](O)[C@H](O)CC(=NO[C@@H]4O[C@H](CO)[C@@H](O)[C@H](O)[C@H]4O)[C@H]3CC[C@H]2C(=O)N1c1ccc(F)cc1F`, the composite z-score rises from -0.156 to 0.178.

First: CC1(C)O[C@H]2OC([C@H](O)CON3C(=O)c4ccccc4C3=O)[C@H](O)[C@H]2O1 (stereo partly specified)
Second: CC(C)(C)N1C(=O)[C@H]2[C@H]3[C@H](O)[C@H](O)CC(=NOC[C@@H](O)COCc4ccco4)[C@@H]3CC[C@H]2C1=O
The composite z-score of the first is lower: -0.27 for the first, -0.16 for the second.

Going from `CC(CCN1CCc2nc(-c3ccccc3)c(-c3ccccc3)cc2C1)=NO[C@H](C)c1cn([C@H](CO)Cc2ccccc2)nn1` to `CN1CCc2nc(-c3ccccc3)c(-c3ccccc3)cc2C1`, the composite z-score rises from -0.16 to 0.204.

First: CON=C(C)CCN1CCCc2nc(C)c(C)cc21
Second: CC(C)=NOC(C)CN1CCCc2nc(C)c(C)cc21 (stereo unspecified)
The composite z-score of the first is lower: 0.151 for the first, 0.214 for the second.

Going from `CC(=O)OC[C@H]1O[C@@H](ON=C(C)CCC(=O)OC[C@H]2O[C@H](C#Cc3ccccc3)C=C[C@@H]2Oc2ccc(C)cc2)[C@H](OC(C)=O)[C@@H](OC(C)=O)[C@@H]1OC(C)=O` to `CC(=O)OC[C@H]1O[C@@H](ON=C(C)C)[C@H](OC(C)=O)[C@@H](OC(C)=O)[C@@H]1OC(C)=O`, the composite z-score falls from -0.0769 to -0.13.

Going from `CCN1C(=O)[C@H]2[C@H]3[C@H](O)[C@H](O)CC(=NO[C@H](C)c4cn([C@H](CO)Cc5ccccc5)nn4)[C@@H]3CC[C@H]2C1=O` to `CCCNC(=O)OC[C@H]1O[C@H](CCON=C2C[C@@H](O)[C@@H](O)[C@@H]3[C@@H]4C(=O)N(CC)C(=O)[C@@H]4CC[C@@H]23)C=C[C@@H]1Oc1ccc(OC)cc1`, the composite z-score rises from -0.358 to 0.531.

Going from `C=C(C)C(=O)OC[C@H]1CN2[C@@H](CC[C@@H](C)[C@@H]2c2ccc(Br)cc2)C(=O)O1` to `COc1ccc(OC[C@H]2CN3[C@@H](CC[C@@H](C)[C@@H]3c3ccc(Br)cc3)C(=O)O2)cc1`, the composite z-score falls from -0.0553 to -0.221.

Going from `CC(CCN1CCCc2nc(C)c(C)cc21)=NOC[C@@H](O)COCc1ccco1` to `CC(=O)OC[C@H]1O[C@H](CC=NOC[C@@H](O)COCc2ccco2)C=C[C@@H]1OC(C)=O`, the composite z-score falls from 2.26 to -0.356.

Compared with `O=C1C=C[C@@H](O)[C@@H]2[C@@H]3C(=O)N(Cc4ccc5c(c4)OCO5)C(=O)[C@@H]3CC[C@@H]12`, `CCOC(=O)CCN1C(=O)[C@H]2[C@H]3[C@H](O)[C@H](O)CC(=O)[C@@H]3CC[C@H]2C1=O` is lower in composite z-score: -0.0626 for the first, -0.138 for the second.

Going from `C=CC[C@@H]1C=CC(ON=C(C)C)[C@@H](CO)O1` (stereo partly specified) to `COc1ccc(OC[C@@H](CO)OC)cc1`, the composite z-score rises from -0.2 to 0.0639.

Compared with `CCC1=NOC(CCC2CC(OC(=O)NCc3cccc4c3OCO4)CC3(CCCC(COC(=O)NCCc4ccc(Cl)cc4)O3)O2)C1` (stereo unspecified), `COC(=O)[C@H](C)NC(=O)CCC1CC(OC(=O)NCCc2ccc(F)cc2)CC2(CCCC(COC(=O)NCC3CCCCC3)O2)O1` (stereo partly specified) is higher in composite z-score: -0.16 for the first, 0.0469 for the second.

Compared with `C#CCCCON=C1C[C@@H](O)[C@@H](O)[C@@H]2[C@@H]3C(=O)N(C4CCCCC4)C(=O)[C@@H]3CC[C@@H]12`, `C#CCCCON=C1C[C@@H](O)[C@@H](O)[C@@H]2[C@@H]3C(=O)N(C[C@@H]4CCCO4)C(=O)[C@@H]3CC[C@H]12` is higher in composite z-score: -0.212 for the first, -0.2 for the second.

Going from `CCOC(=O)[C@H](Cc1ccccc1)NC(=O)CCC1CC(OC(=O)NCc2cccc3ccccc23)CC2(CCCC(COC(=O)NCC3CCCCC3)O2)O1` (stereo partly specified) to `CCOC(=O)[C@H](CC(C)C)NC(=O)CCC1CC(OC(=O)NCc2ccc3c(c2)OCO3)CC2(CCCC(COC(=O)NCCC(C)C)O2)O1` (stereo partly specified), the composite z-score falls from 0.0596 to -0.283.

Going from `O=C1C[C@H](c2ccccc2)[C@H](c2ccc(Br)cc2)O1` to `Cc1ccc(S(=O)(=O)N[C@@H]2COC(=O)CC=C[C@@H](C)[C@H](NS(=O)(=O)c3ccc(C)cc3)COC(=O)[C@H](C)NC(=O)CC=C[C@H]2C)cc1`, the composite z-score falls from -0.138 to -0.221.

First: CC#CCOCCC=C1c2ccccc2[C@@H](OC)[C@@H]1C
Second: CC(C)CON=C1C[C@@H](O)[C@@H](O)[C@@H]2[C@@H]3C(=O)N(C(C)(C)C)C(=O)[C@@H]3CC[C@@H]12
The composite z-score of the first is higher: -0.138 for the first, -0.229 for the second.
